Data as given in PubChem BioAssay (EPA / NIEHS).
Where “and” joins values, the source holds several entries; their conditions need not be identical. Equal values may be shown once. A structure can be active in one record and inactive in another. Calls of active or inactive are those of the source. How the source made its calls: active means hit-call score of the fitted dose curve at least 0.9, where 1 is the maximum; inactive means score below 0.9.

Tests used:
[1] = molecular target: Bile acid receptor (Homo sapiens) (UniProt Q96RI1); test: ATG_IR1_CIS: Attagene CIS-FACTORIAL HepG2 Assay for human Nuclear Receptor Subfamily 1 Group H Member 4 (NR1H4), IR1 submotif (AID 2282946); settings: IR1 reporter transcription, actives raise or lower the signal
How it was run: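 Fluorescence of capillary-separated, HpaI-digested RT-PCR reporter products gave IR1-element mRNA induction in HepG2 cells 24 h after dosing. Endogenous transcription factors drove the cis-regulated reporters; activity was fitted bidirectionally against DMSO.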

[2] = ATG_GRE_CIS: Attagene CIS-FACTORIAL HepG2 Assay for human Glucocorticoid Response Elements (GRE) (AID 2282947); settings: HepG2 GRE cis-reporter, Attagene multiplex mRNA; actives raise or lower the signal
How it was run: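 Fluorescence intensity of reporter-specific cDNA fragments, separated by capillary electrophoresis, provides the signal. Constructs carry cis-regulating promoters in transiently transfected HepG2 liver cells; 24 h incubation; fitting is bidirectional against DMSO.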

[3] = ATG_ISRE_CIS: Attagene CIS-FACTORIAL HepG2 Assay for human Interferon Regulatory Factor 1 (IRF1) binding to an Interferon-Stimulated Response Element (ISRE) (AID 2282948); settings: HepG2 ISRE cis-reporter (Attagene), mRNA transcription readout; actives raise or lower the signal
How it was run: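 Uses HepG2 liver cells transfected with cis-regulated reporters and measures mRNA 24 h post-dosing through RT-PCR, primer-extension labelling and capillary electrophoresis, with DMSO as negative control.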

[4] = ATG_M_32_CIS: Attagene CIS-FACTORIAL HepG2 Assay for M32 Transcription Factor (Internal Marker) (AID 2282949); settings: HepG2 Attagene cis-factorial M32 reporter, mRNA; actives raise or lower the signal;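 further: background control marker of the multiplexed CIS panel rather than a real target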
How it was run: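 HepG2 human liver cells transiently transfected with cis-promoter-driven multiple reporter transcription units, dosed 24 h. Reporter mRNA quantified by RT-PCR, FAM-labelled primer extension, HpaI digest and capillary electrophoresis; bidirectional fit versus DMSO baseline.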

[5] = ATG_M_06_CIS: Attagene CIS-FACTORIAL HepG2 Assay for M06 Transcription Factor (Internal Marker) (AID 2282950); settings: HepG2 Attagene CIS-FACTORIAL M06 internal marker reporter; actives raise or lower the signal
How it was run: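 One of many multiplexed endpoints: HepG2 reporter mRNA after 24 h dosing, detected by RT-PCR and capillary electrophoresis fluorescence; gain or loss of signal analysed against DMSO.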

[6] = molecular target: Hypoxia-inducible factor 1-alpha (Homo sapiens) (UniProt Q16665); test: ATG_HIF1a_CIS: Attagene CIS-FACTORIAL HepG2 Assay for human Hypoxia Inducible Factor 1 (HIF1A) (AID 2282951); settings: HepG2 Attagene cis-factorial HIF1a reporter transcription; actives raise or lower the signal
How it was run: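 HepG2 cells transiently transfected with multiple cis-regulated reporter transcription units measure endogenous transcription factor activity. After 24 h exposure, reporter mRNA is quantified by RT-PCR with 6-FAM labelling, HpaI digestion and capillary electrophoresis. Bidirectional fitting against DMSO.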

[7] = molecular target: Hepatocyte nuclear factor 6 (Homo sapiens) (UniProt Q9UBC0); test: ATG_HNF6_CIS: Attagene CIS-FACTORIAL HepG2 Assay for human Hepatocyte Nuclear Factor 6 (HNF6) (AID 2282952); settings: HepG2 Attagene cis-factorial HNF6 reporter transcription; actives raise or lower the signal
How it was run: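 Endogenous transcription factor activity in human HepG2 liver cells was captured through cis-regulated reporter constructs. After 24 h treatment, reporter mRNA was measured by RT-PCR with capillary electrophoresis, and activity was fitted in both directions relative to DMSO.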

[8] = ATG_MRE_CIS: Attagene CIS-FACTORIAL HepG2 Assay for human Metal Responsive Element (MRE) (AID 2282954); settings: HepG2 MRE cis-reporter transcription, Attagene multiplex; actives raise or lower the signal
How it was run: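 Measured here is mRNA induction from an MRE cis-element reporter in HepG2 after 24 h, quantified by fluorescence of labelled RT-PCR products on capillary electrophoresis; gain- and loss-of-signal fits use DMSO as baseline.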

[9] = ATG_PBREM_CIS: Attagene CIS-FACTORIAL HepG2 Assay for human Phenobarbital-responsive Enhancer Module (PBREM) (AID 2282955); settings: HepG2 PBREM cis-reporter, Attagene multiplexed transcription; actives raise or lower the signal
How it was run: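 HepG2 cells transiently transfected with multiple cis-regulated reporter units measure endogenous transcription factor activity; 24 h compound exposure. Reporter mRNA quantified by RT-PCR, fluorescent labelling, HpaI digestion and capillary electrophoresis; bidirectional fit versus DMSO.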

[10] = molecular target: Paired box protein Pax-6 (Homo sapiens) (UniProt P26367); test: ATG_Pax6_CIS: Attagene CIS-FACTORIAL HepG2 Assay for human Paired Box 6 (PAX6) (AID 2282956); settings: HepG2 CIS-FACTORIAL PAX6 reporter transcription, RNA readout; actives raise or lower the signal
How it was run: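 DMSO-referenced bidirectional fits of reporter mRNA fluorescence; HepG2 with transient cis-promoter MRTUs, 24 h post-dose, RT-PCR plus capillary electrophoresis detection.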

[11] = ATG_PXRE_CIS: Attagene CIS-FACTORIAL HepG2 Assay for human Pregnane X Receptor Element (PXRE) (AID 2282957); settings: HepG2 Attagene CIS-FACTORIAL PXRE reporter, mRNA; actives raise or lower the signal
How it was run: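 Endogenous transcription factor activity in HepG2 was gauged through induction of reporter mRNA driven by a cis-regulating promoter element, sampled 24 h post-treatment. Activity was fitted in both directions against DMSO negative control.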

[12] = ATG_Sox_CIS: Attagene CIS-FACTORIAL HepG2 Assay for human SRY-box transcription factor (SOX) (AID 2282960); settings: HepG2 Attagene cis-factorial SOX reporter, mRNA; actives raise or lower the signal
How it was run: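 HepG2 cells transiently transfected with multiple cis-regulated reporter units, then dosed for 24 h. Reporter mRNA quantified by RT-PCR, fluorescent labelling, HpaI digestion and capillary electrophoresis; bidirectional fit versus DMSO.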

[13] = molecular target: Transcription factor Sp1 (Homo sapiens) (UniProt P08047); test: ATG_Sp1_CIS: Attagene CIS-FACTORIAL HepG2 Assay for human Specificity Protein 1 (Sp1) (AID 2282961); settings: HepG2 Sp1 cis-reporter transcription, actives raise or lower the signal
How it was run: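 HepG2 cells transiently transfected with multiplexed cis-regulated reporter constructs, chemical exposure 24 h. Reporter mRNA quantified by RT-PCR with capillary electrophoresis; bidirectional fit relative to DMSO.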

[14] = ATG_SREBP_CIS: Attagene CIS-FACTORIAL HepG2 Assay for human Sterol Regulatory Element Binding (SREBP) (AID 2282962); settings: HepG2 Attagene cis-factorial SREBP reporter, mRNA; actives raise or lower the signal
How it was run: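 In this cis-format assay, HepG2 liver cells express reporters controlled by promoter elements responsive to native transcription factors. Exposure lasts 24 h; reporter mRNA fluorescence from capillary electrophoresis gives the signal, fitted bidirectionally against DMSO.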

[15] = molecular target: Signal transducer and activator of transcription 3 (Homo sapiens) (UniProt P40763); test: ATG_STAT3_CIS: Attagene CIS-FACTORIAL HepG2 Assay for human Signal Transducer and Activator of Transcription 3 (STAT3) (AID 2282963); settings: HepG2, Attagene cis-factorial STAT3 reporter transcription; actives raise or lower the signal
How it was run: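 Fluorescence intensity of 6-FAM-labelled reporter fragments, separated by capillary electrophoresis after RT-PCR, gave the signal. Cells were HepG2 transfected with cis-element reporter units and treated 24 h; fitting was bidirectional relative to DMSO.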

[16] = ATG_TA_CIS: Attagene CIS-FACTORIAL HepG2 Assay for human TA Basal Promoter (AID 2282964); settings: HepG2 Attagene CIS-factorial TA basal promoter reporter; actives raise or lower the signal
How it was run: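 Transient MRTU transfection of HepG2 preceded 24 h compound exposure. Reporter mRNA levels were then read by RT-PCR with capillary electrophoresis, and this background-control endpoint was fitted bidirectionally to DMSO.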

[17] = ATG_TCF_b_cat_CIS: Attagene CIS-FACTORIAL HepG2 Assay for human T-Cell-Factor with beta-catenin (TCF/b-cat) (AID 2282965); settings: HepG2 TCF/beta-catenin cis-reporter transcription, actives raise or lower the signal
How it was run: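 HepG2, transient MRTU transfection, cis-element-driven reporters (endogenous TFs). 24 h compound exposure. Readout: reporter mRNA by RT-PCR + 6-FAM primer extension, HpaI digest, capillary electrophoresis. Gain/loss fit vs DMSO baseline.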

[18] = molecular target: Heat shock factor protein 1 (Homo sapiens) (UniProt Q00613); test: ATG_HSE_CIS: Attagene CIS-FACTORIAL HepG2 Assay for human Heat Shock Transcription Factor 1 (HSE) (AID 2282953); settings: HepG2 HSE cis-reporter, Attagene RNA transcription; actives raise or lower the signal
How it was run: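 Using HepG2 with transfected cis-driven reporter constructs, compound effects on endogenous factor activity are scored as reporter mRNA change at 24 h. Detection: RT-PCR, HpaI digestion, capillary electrophoresis; bidirectional fitting to DMSO.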

[19] = ATG_PPRE_CIS: Attagene CIS-FACTORIAL HepG2 Assay for human Peroxisome Proliferator-activated Response Element (PPRE) (AID 2282958); settings: HepG2 PPRE cis-element reporter, Attagene transcription factor profiling; actives raise or lower the signal
How it was run: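 HepG2 cells are transiently transfected with multiplexed cis-promoter reporter units to report endogenous PPAR activity. After 24 h dosing, reporter mRNA is read by RT-PCR and capillary electrophoresis. Fitting is bidirectional against DMSO.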

[20] = ATG_RORE_CIS: Attagene CIS-FACTORIAL HepG2 Assay for human RAR-related Orphan Receptor Element (RORE) (AID 2282959); settings: HepG2 Attagene cis-factorial RORE reporter, mRNA; actives raise or lower the signal
How it was run: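 HepG2 cells carrying transiently transfected cis-regulated reporter units; RORE-driven reporter mRNA quantified 24 h post-dosing by RT-PCR, 6-FAM primer extension, HpaI digestion and capillary electrophoresis. Bidirectional fit versus DMSO.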

Measured: AC50

Sequence of Signal transducer and activator of transcription 3 (Homo sapiens) (P40763 whole entry, looked up, the tested form may be a part): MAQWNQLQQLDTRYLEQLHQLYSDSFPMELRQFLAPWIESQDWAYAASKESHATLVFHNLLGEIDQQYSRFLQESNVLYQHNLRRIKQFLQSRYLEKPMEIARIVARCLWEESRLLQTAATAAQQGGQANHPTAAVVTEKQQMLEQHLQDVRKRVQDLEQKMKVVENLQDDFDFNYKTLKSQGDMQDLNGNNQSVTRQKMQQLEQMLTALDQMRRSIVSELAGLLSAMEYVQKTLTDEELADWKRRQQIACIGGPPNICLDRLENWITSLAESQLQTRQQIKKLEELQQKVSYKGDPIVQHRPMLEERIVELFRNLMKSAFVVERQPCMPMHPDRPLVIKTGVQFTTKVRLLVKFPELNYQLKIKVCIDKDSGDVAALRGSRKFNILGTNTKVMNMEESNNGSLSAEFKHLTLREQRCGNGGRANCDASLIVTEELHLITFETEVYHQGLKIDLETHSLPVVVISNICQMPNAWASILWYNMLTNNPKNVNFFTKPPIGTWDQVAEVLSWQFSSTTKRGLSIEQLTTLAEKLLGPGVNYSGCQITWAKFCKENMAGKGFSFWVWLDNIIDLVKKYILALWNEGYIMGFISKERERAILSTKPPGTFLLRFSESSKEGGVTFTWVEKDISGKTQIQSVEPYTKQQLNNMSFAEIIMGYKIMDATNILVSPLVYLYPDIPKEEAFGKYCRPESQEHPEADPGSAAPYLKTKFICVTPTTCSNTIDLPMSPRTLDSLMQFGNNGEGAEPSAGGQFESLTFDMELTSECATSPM
Sequence of Paired box protein Pax-6 (Homo sapiens) (P26367 whole entry, looked up): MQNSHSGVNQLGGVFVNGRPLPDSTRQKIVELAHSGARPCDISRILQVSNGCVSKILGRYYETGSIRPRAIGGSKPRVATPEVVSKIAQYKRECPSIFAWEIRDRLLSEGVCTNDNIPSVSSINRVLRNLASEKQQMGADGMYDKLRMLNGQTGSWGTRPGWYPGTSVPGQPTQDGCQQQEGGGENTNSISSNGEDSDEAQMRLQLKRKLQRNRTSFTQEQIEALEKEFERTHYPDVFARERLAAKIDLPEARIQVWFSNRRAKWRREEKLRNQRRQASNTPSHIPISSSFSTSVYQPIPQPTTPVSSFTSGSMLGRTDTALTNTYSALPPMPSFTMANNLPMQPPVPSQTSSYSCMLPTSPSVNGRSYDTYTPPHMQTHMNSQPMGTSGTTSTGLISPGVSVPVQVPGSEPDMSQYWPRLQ
Sequence of Bile acid receptor (Homo sapiens) (Q96RI1 whole entry, looked up): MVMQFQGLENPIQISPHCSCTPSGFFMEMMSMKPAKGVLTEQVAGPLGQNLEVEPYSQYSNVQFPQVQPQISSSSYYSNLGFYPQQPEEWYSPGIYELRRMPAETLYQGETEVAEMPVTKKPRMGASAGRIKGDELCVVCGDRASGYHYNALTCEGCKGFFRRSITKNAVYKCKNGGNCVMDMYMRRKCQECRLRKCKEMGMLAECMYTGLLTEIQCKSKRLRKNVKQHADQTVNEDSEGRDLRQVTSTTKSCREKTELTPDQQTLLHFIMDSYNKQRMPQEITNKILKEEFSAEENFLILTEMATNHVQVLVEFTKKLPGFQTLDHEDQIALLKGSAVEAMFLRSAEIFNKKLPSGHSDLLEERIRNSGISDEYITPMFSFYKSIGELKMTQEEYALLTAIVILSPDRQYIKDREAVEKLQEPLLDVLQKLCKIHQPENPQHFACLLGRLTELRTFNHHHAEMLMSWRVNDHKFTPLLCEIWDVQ
Sequence of Hypoxia-inducible factor 1-alpha (Homo sapiens) (Q16665 whole entry, looked up): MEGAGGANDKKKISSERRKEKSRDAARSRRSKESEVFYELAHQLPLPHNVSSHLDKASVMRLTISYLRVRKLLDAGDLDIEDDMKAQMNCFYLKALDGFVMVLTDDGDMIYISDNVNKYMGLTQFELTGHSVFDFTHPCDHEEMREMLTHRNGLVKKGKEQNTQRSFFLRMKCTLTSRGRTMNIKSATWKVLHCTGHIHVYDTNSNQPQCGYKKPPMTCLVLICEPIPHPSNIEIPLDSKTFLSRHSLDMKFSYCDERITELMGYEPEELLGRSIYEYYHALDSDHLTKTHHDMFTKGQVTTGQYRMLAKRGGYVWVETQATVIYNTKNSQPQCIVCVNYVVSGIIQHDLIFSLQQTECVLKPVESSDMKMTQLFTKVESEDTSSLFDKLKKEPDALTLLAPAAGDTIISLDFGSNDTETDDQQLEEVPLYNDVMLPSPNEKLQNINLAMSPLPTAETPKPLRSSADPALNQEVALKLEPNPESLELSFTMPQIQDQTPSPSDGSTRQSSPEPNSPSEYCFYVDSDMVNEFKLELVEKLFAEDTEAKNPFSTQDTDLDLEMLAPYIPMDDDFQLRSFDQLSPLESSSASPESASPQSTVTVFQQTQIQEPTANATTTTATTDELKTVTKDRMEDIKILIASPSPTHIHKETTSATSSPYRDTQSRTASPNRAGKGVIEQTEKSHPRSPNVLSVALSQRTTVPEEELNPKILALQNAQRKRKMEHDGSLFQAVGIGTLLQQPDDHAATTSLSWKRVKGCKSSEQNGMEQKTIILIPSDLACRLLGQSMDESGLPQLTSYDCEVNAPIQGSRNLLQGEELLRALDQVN
Sequence of Heat shock factor protein 1 (Homo sapiens) (Q00613 whole entry, looked up): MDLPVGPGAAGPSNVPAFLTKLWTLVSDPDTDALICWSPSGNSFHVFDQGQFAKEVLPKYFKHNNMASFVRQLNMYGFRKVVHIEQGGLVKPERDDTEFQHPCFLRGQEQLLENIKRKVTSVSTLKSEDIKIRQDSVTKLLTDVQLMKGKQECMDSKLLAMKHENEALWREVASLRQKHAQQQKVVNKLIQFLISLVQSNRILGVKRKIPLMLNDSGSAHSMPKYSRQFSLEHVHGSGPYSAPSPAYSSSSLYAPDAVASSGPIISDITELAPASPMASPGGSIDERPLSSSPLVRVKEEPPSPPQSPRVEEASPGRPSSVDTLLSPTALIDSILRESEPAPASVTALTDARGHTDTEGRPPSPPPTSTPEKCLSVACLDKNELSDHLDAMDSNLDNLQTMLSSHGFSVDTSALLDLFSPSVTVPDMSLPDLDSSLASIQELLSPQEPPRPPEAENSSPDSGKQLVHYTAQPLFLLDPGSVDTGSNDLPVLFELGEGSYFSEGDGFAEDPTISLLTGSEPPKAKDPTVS
Sequence of Transcription factor Sp1 (Homo sapiens) (P08047 whole entry, looked up): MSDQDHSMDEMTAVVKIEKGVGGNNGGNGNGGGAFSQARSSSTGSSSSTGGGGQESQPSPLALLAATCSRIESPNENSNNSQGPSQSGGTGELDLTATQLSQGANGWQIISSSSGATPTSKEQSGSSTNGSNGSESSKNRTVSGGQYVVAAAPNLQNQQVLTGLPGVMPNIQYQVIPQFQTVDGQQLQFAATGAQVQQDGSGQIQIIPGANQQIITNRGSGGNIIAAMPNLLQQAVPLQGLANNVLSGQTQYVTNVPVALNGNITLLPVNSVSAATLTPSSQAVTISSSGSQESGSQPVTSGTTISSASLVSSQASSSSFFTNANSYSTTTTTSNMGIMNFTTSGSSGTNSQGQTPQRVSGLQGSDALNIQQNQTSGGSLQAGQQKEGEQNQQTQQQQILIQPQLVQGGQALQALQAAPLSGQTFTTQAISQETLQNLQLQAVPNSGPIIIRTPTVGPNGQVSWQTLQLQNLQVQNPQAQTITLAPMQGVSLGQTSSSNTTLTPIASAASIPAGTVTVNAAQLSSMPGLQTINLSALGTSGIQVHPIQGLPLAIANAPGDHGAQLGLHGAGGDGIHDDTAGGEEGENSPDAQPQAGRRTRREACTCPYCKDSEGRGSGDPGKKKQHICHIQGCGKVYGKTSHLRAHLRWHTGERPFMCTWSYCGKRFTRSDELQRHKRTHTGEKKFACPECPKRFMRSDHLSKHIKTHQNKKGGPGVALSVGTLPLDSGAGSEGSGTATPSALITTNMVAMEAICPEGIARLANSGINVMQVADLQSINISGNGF
Sequence of Hepatocyte nuclear factor 6 (Homo sapiens) (Q9UBC0 whole entry, looked up): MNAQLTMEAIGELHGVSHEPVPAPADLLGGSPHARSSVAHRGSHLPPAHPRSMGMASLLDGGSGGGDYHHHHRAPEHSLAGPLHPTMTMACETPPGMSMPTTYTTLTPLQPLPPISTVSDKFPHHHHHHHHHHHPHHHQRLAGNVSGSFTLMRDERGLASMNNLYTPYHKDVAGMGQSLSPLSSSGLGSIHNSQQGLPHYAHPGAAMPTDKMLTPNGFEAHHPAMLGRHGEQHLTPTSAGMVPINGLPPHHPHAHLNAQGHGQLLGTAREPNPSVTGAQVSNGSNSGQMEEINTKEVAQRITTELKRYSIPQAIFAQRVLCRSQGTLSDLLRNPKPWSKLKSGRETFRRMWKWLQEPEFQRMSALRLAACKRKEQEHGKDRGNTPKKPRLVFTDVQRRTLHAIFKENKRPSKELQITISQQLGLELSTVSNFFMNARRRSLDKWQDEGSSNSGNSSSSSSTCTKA

Cc1occc1C(=O)Nc1ccc(C(=O)N2CCC(F)(F)/C(=C\C(=O)N3CCC(N4CCCCC4)CC3)c3ccccc32)cc1
inactive: [1] | [4] | [5] | [6] | [9] | [14] | [16]
active: [2] 57.8 µM | [3] 34.5 µM | [7] 49.8 µM | [8] 23.7 µM | [10] 34.5 µM | [11] 8.38 µM | [12] 42.3 µM | [13] 56 µM | [15] 62.6 µM | [17] 26.5 µM

CCCOC(=O)c1cc(O)c(O)c(O)c1
active: [6] 65.1 µM | [19] 21 µM
inactive: all other assays above

CC(=O)N1CCN(c2ccc(OC[C@H]3CO[C@](Cn4ccnc4)(c4ccc(Cl)cc4Cl)O3)cc2)CC1
inactive: [2] | [4] | [5] | [7] | [9] | [19] | [12] | [15]
active: [1] 48.5 µM | [3] 15.1 µM | [18] 55.6 µM | [8] 33.9 µM | [10] 10 µM | [20] 1.58 µM | [13] 49.9 µM | [14] 5.24 µM | [16] 4.84 µM | [17] 5.19 µM

CC(C)(c1cc(Br)c(O)c(Br)c1)c1cc(Br)c(O)c(Br)c1
active: [3] 44.8 µM | [6] 47.1 µM | [18] 49.8 µM and 49.3 µM | [8] 46.7 µM and 48.6 µM | [10] 46 µM and 42.9 µM | [11] 7.93 µM and 8.01 µM | [12] 41.4 µM and 43.4 µM | [13] 39.3 µM and 31.9 µM | [14] 31.7 µM and 23 µM | [16] 23.2 µM | [17] 42.6 µM and 22.7 µM
inactive: [2] | [3] | [4] | [5] | [6] | [7] | [9] | [15] | [16]

O=C(O)c1ccccc1-n1cc(C(=O)O)c(=O)c2cc(Nc3c(F)cc(F)cc3Cl)c(Cl)cc21
active: [11] 62.3 µM
not listed: [1]
inactive: all other assays above

CCCCCCCCCCCCO
not listed: [2] | [11]
inactive: all other assays above
